# Compounds with a hit are over-represented: about 11% of the library has one in this group of screens.
# HP1b chromo inh – HTS for Inhibitors of HP1-beta Chromodomain Interactions with Methylated Histone Tails; Chromobox protein homolog 1 (Homo sapiens), P83916; AID 540317, 2011; AlphaScreen HP1-beta / biotin-H3K9me3 peptide binding; hit rate 0.56% among 390,000; Potency, µM (series often up to 114 µM), for inactives: top-dose activity change, negative = inhibition, hits mostly inhibitors; also: nearly all actives have a fitted effect of over 70% in size
# Target sequence (P83916 whole entry, looked up): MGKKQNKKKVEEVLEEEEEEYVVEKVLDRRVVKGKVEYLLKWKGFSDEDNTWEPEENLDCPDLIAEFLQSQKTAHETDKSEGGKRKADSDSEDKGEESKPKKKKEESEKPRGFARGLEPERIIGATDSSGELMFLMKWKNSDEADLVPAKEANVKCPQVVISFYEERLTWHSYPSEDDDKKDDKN
#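 HP1-beta protein (50 nM final) preincubated 30 min at room temperature with biotinylated H3(1-18)K9me3 peptide (50 nM) in PBS pH 7.4, 0.01% Tween-20, then compound added for 30 min. AlphaScreen streptavidin donor/nickel chelate acceptor beads (10 ug/mL final), 30 min dark, luminescence read.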
# BAZ2B block – qHTS Assay for Inhibitors of BAZ2B. AlphaScreen BAZ2B-H3K14Ac peptide displacement. Potency, µM (doses to about 114 µM), for inactives: at the top dose activity change, negative = inhibition, hits mostly inhibitors. hit rate 4.4% among 360,000; also: % is scaled to controls: 0 for no effect and ±100 for the full control effect; nearly all actives have a fitted effect of over 60% in size
#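 AlphaScreen displacement: compounds (up to 110uM) incubated 30 min at room temperature with a preformed 50 nM BAZ2B/50 nM biotinylated H3K14Ac peptide complex in PBS pH 7.4 with Tween-20. Donor and acceptor beads at 10 ug/mL final added, 20 min light-protected before reading.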
# G9a block – qHTS Assay for Inhibitors of Histone Lysine Methyltransferase G9a | Potency, µM (doses to about 102 µM), for the others: top-dose activity, negative = inhibition, most hits filed as inhibitors | Histone-lysine N-methyltransferase EHMT2 (Homo sapiens), Q96KQ7 | hit rate 8.8% among 350,000 | AID 504332, 2011 | G9a H3K9 monomethylation, AlphaScreen, 2 h; also: % is scaled to controls: 0 for no effect and ±100 for the full control effect; nearly all actives have a fitted effect of over 75% in size
#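 AlphaScreen read-out: biotin-H3K9 peptide (500 nM) methylation by 20 nM enzyme with 20 uM SAM, 2 h at room temperature after 15 min compound preincubation; anti-monomethyl H3K9 antibody plus donor/acceptor beads, 10 min dark.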
# JMJD2A Tudor inh – qHTS Assay for Inhibitors of JMJD2A-Tudor Domain; Lysine-specific demethylase 4A (Homo sapiens), O75164; AlphaScreen JMJD2A-Tudor / H3K4me3 peptide binding; Potency, µM (series often up to 114 µM), for inactives: at the highest dose activity change, negative = inhibition, usual class: inhibitors; hit rate 4.4% among 390,000; also: % is scaled to controls: 0 for no effect and ±100 for the full control effect; nearly all actives have a fitted effect of over 50% in size
# PLK1 PBD block – qHTS for Inhibitors of PLK1-PDB (polo-like kinase 1 - polo-box domain): Primary Screen; Serine/threonine-protein kinase PLK1 (Homo sapiens), P53350; Plk1 PBD binding of FITC phosphopeptide, fluorescence polarization; Potency, µM, for inactives: max response, negative = inhibition, hits mostly inhibitors; hit rate 2.8% among 360,000; also: series mostly up to about 57 µM; % is scaled to controls: 0 for no effect and ±100 for the full control effect; nearly all actives have a fitted effect of over 65% in size
# VDR inh – Inhibitors of the vitamin D receptor (VDR): qHTS. VDR-SRC2-3 peptide fluorescence polarization, 2 h. Potency, µM, for inactives: max response, negative = inhibition, actives largely listed as inhibitors. hit rate 0.93% among 400,000; also: % is scaled to controls: 0 for no effect and ±100 for the full control effect
# Target sequence (P11473 whole entry, looked up): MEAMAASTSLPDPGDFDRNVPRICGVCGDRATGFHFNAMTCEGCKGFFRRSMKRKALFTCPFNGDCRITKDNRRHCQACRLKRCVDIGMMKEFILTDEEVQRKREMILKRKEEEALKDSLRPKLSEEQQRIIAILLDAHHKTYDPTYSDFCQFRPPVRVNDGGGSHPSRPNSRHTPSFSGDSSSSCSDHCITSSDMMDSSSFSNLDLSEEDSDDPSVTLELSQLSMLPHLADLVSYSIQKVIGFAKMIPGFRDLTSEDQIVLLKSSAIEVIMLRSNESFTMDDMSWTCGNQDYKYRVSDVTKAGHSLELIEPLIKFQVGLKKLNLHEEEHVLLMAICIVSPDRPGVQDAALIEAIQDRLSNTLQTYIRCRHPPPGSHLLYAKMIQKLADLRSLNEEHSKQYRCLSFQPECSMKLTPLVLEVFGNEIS
#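 VDR–SRC2-3 interaction, FP format. Cmpds 23 nl via pintool, brief spin, 2 h ambient incubation.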
# Starred values were filed as active, the others as inactive; ? = inconclusive; / = no result given; [ ] = dose if it differs, or a comment. Calls follow the shape of the dose curve; as a rule, active = well fitted curve in the direction sought with a large enough effect; inconclusive = small, poorly fitted or top-dose-only effect, or another doubt; inactive = no such curve, though single readings can be large; an effect the other way counts as inactive or inconclusive. Potency is read from the fitted curve at half-maximal effect.
SMILES,HP1b chromo inh,BAZ2B block,G9a block,JMJD2A Tudor inh,PLK1 PBD block,VDR inh
COc1cc(/C=C/C(=O)OCC(=O)Nc2oc(C)c3c(C)n[nH]c(=O)c23)ccc1OC(F)F,58%,0%,14µM*,-7%,-16%,2%
CCC1=NN2C(=N)/C(=C/c3ccc(OS(=O)(=O)c4ccc(C)cc4)c(OC)c3)C(=O)N=C2S1,-17%,-2%,-6%,-30%,15µM*,-12%
CCOC(=O)C1CCN(C(=O)CCc2nnc3ccc(N4CCC(C)CC4)nn23)CC1,?,-3%,-12%,?,24µM*,?
Cc1ccc(-n2c(=O)cc(N3CC(C)OC(C)C3)[nH]c2=O)cc1 (configuration not stated),15%,/,?,-11%,-4%,-12%
CCN1CCN(c2ccc(N=Cc3ccc(O)cc3O)cc2)CC1,?,32µM*,/,?,1%,18%
Cc1ccc(S(=O)(=O)/N=C2/C=C(Sc3ncn[nH]3)C(=O)c3ccccc32)c(C)c1,/,45µM*,0.89µM*,/,/,/
Nc1nc(SCC(=O)NCCO)nc2sc3c(c12)CCCC3,-7%,-14%,18%,-17%[11.4 µM],24µM*,-1%
Cn1nc(C(F)(F)F)c2cc(C(=O)O)sc21,21%,-8%,3%,-3%[11.4 µM],-17%,6%
O=C(c1cccc2nc3ccccc3nc12)N1CCOCC1,-13%,-9%,6%[12.7 µM],79µM*,?,-18%
O=C(CSc1ccc(-c2cccnc2)nn1)c1ccc([N+](=O)[O-])cc1,-3%,-16%,22µM*,-30%,-23%,-12%
C/C(=N\NC(=O)C(=O)Nc1cccc(C(F)(F)F)c1)c1ccc(Cl)s1,28%,-7%,-2%[59 µM],-12%,-3%,-5%
O=C(NCCn1cccn1)C1CCC(=O)N(CCc2ccccc2)C1 (configuration not stated),17%,-13%,17%,3%,1%,-3%
Cc1nc(CN(C)c2ncnc3cc(-c4ccc5c(c4)OCO5)ccc23)cs1,/,/,/,89µM*,/,/
CC(C)CCN1CN(S(=O)(=O)c2cccs2)c2nc3ccccc3nc21,23%,1%,16µM*,-4%,-11%,-14%
Cc1cc(NC(=O)c2ccccc2)cc(NC(=O)c2ccccc2)c1C,-16%,5%,/,-16%,-25%,-7%
O=C(CCl)c1ccc(Cc2ncc(C(F)(F)F)cc2Cl)s1,30%,?,?,79µM*,2.4µM*,?
CC(Sc1nn(-c2ccc(F)cc2)c(=S)s1)C(=O)c1c(N)n(C)c(=O)n(C)c1=O (configuration not stated),0%,-13%,50µM*,-19%,-4%,-16%
CC(C)c1cccc(C(C)C)c1OCCCCN1CCCC1,14%,7%,?,-26%,-7%,2%
CCc1ccc(-n2c(CCC(=O)O)ccc2-c2cccs2)cc1,?,?,10µM*,?,/,-22%
O=C(Nc1nc2c(s1)CCCC2)c1cc(-c2ccccc2)nc2ccccc12,-4%,-33%,13µM*,-32%,-2%,0%
COc1cccc(C(=O)NCC(=O)OCc2cc(=O)n3c(C)csc3n2)c1,30%,-4%,3%[59 µM],2%,/,4%
O=C1NCCCC1C(=O)N1CCN(C(=O)C2CCCNC2=O)CC1 (configuration not stated),/,30%,?,/,/,/
Cc1ccc(C(=O)NCc2ccncc2)cc1S(=O)(=O)Nc1cccc(C)c1C,13%,-18%,-47%,-5%,6%,-3%
COc1cc2c(cc1OC)CN(CC(=O)Nc1ccc(Cl)c(S(=O)(=O)N(C)C)c1)CC2,/,-26%,45µM*,/,/,/
COc1ccc(Cl)cc1NC(=O)NCc1ccccn1,44%,-15%,71%,-12%,-14%,32%
SMILES,HP1b chromo inh,BAZ2B block,G9a block,JMJD2A Tudor inh,PLK1 PBD block,VDR inh
Cn1c(CNS(=O)(=O)c2ccc(F)cc2)n[nH]c1=S,34%,-2%,?,11µM*,-7%,-4%
Cc1cc(Cl)cc(Cl)c1OCCOc1cccc2cccnc12,17%,4%,24%[12.7 µM],-9%,-4%,2%
CN(C)c1ccc(C(=S)N2CCN(S(=O)(=O)c3ccccc3)CC2)cc1,20%,?,13µM*,5%,-5%,-7%
O=c1cc(-c2ccccc2)[nH]c2[nH]n(-c3ccccc3)c(=O)c12,-8%,?,45µM*,-31%,-5%,-1%
Cc1cc(C(=O)COC(=O)Cc2ccc(Cl)cc2)c(C)n1C,-35%,/,/,?,-4%,9%
C#CCOCCOCCOCCNc1nc(N2CCN(C(=O)[C@H](CCC(=O)O)n3cc(C(N)Cc4ccc(O)cc4)nn3)CC2)nc(N2CCN(C(=O)[C@H](Cc3cc4ccccc4[nH]3)n3cc(C(N)CC(C)C)nn3)CC2)n1 (some centres not stated),/,79µM*,5%[12.7 µM],/,/,/
CC(C)CSc1oc(-c2ccco2)nc1S(=O)(=O)c1ccccc1,63%,-20%,35µM*,4%,-18%,-24%
Cn1cnc([N+](=O)[O-])c1Sc1ncn[nH]1,50%,23%,65%,-6%,1%,-21%
O=C(CN1CCCc2ccccc21)NCc1ccccc1Cl,1%,-39%,45µM*,-36%,-4%,4%
Cc1ccc(C(=O)Nc2ccc3oc(-c4cccnc4)nc3c2)c(Cl)c1,9%,0%,?,-9%,/,-2%
CCc1ccc(OCC(=O)N(Cc2ccc(C)o2)C2CCS(=O)(=O)C2)cc1 (configuration not stated),12%,-29%,-22%[59 µM],56µM*,/,16%
Cc1ccc(NC(=O)COC(=O)c2cc(Cl)ccc2[N+](=O)[O-])c(C)c1,30%,-6%,?,-21%[57.1 µM],-2%,-3%
O=C(OCC(=O)N1c2ccccc2Sc2ccccc21)C1CC(=O)N(Cc2ccco2)C1 (configuration not stated),-13%,?,50µM*,?,-3%,-3%
CC(=O)Oc1ccc(-n2c(=O)c3ccccc3c3ccccc3c2=O)cc1,0%,-23%,-34%,-11%,-7%,19%
Cc1cccc(C)c1NS(=O)(=O)c1ccc2c(c1)[C@H]1C=CC[C@H]1[C@@H](c1ccc(Cl)cc1)N2,6%,-37%,3.5µM*,-32%,/,-21%
O=C(NNC(=O)c1csc(N2CCOCC2)n1)c1cccnc1,34%,-5%,-22%[2.33 µM],?,-6%,-2%
COc1cc(NC(=O)c2ccc3c(=O)n(Cc4ccco4)c(=S)[nH]c3c2)cc(OC)c1OC,11%,-9%,?,-17%,-13%,6%
COc1ccc(-n2cc(CNCC3CCOCC3)c(-c3cccc(F)c3)n2)cc1,61%,-9%,-3%,-5%,3%,4%
CCCCn1nnnc1C(C1CC1)N1CCN(C/C=C/c2ccccc2)CC1 (configuration not stated),/,/,/,/,-14%,/

# Assay outcomes: PubChem, National Center for Advancing Translational Sciences (NCATS)
